Measured values from PubChem BioAssay AID1497 (Sanford-Burnham Center for Chemical Genomics, 2009).
The whole screen tested about 93,000 compounds, of which about 500 (0.54%) were called active.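 The calls were made as follows: active = primary inhibition of 50% or more at 10 µM, then 40% or more on retest; inactive = the rest.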 Only a selection was taken, and actives are over-represented in it overall.

Each molecule was assayed against Integrin beta-2 (Homo sapiens) + Integrin alpha-M (Homo sapiens) (UniProt P05107+P11215) (assay: inhibitors of CD11b/CD18 adhesion to fibrinogen, primary screen, K562 cells, luminescence (AID 1497)). Details: ATPlite luminescence, at 10 µM, hits give high values, Mn2+ added to activate the integrin.
Integrin beta-2 (Homo sapiens) + Integrin alpha-M (Homo sapiens), sequence (P05107 whole entry, looked up, other chains not shown): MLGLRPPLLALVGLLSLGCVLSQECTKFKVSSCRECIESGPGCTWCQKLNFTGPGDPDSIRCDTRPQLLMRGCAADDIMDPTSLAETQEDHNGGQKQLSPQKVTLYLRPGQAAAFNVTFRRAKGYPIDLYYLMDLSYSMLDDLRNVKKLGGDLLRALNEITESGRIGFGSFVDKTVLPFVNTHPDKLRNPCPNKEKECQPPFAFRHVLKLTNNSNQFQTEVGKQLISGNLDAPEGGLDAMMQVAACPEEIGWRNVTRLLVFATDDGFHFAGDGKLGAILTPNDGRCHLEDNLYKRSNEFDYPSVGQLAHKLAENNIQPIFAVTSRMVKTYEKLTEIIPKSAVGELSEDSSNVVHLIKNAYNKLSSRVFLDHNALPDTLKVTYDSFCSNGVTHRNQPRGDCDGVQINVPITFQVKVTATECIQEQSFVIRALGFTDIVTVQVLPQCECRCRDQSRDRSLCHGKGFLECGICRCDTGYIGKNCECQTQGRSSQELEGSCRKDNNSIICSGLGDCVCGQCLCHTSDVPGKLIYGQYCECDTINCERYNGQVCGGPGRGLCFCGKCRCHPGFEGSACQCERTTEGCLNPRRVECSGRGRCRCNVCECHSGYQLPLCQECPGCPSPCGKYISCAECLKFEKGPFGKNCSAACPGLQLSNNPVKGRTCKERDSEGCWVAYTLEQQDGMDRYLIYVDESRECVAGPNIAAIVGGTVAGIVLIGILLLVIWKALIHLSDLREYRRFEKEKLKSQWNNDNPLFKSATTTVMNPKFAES

Compound | inhibition
O=C(Oc1ccc([N+](=O)[O-])cc1)c1ccc(Cl)c(S(=O)(=O)N2CCCCC2)c1 | 8.6% (inactive)
Cc1cc2oc(=O)cc(CN3CCN(S(=O)(=O)c4cccs4)CC3)c2cc1C(C)C | 22.2% (inactive)
COc1cc(OC)c(C(=O)OC(C)C(=O)Nc2cc(C(F)(F)F)ccc2Cl)cc1OC (stereo not given) | 26.7% (inactive)
CN(C)S(=O)(=O)c1cccc(NC(=S)N/N=C/C(=O)c2ccccc2)c1 | 14% (inactive)
Cc1c(Cl)cccc1NC(=O)Nc1ccc(C(=O)N2CCCC2)cc1 | 9.6% (inactive)
COc1ccc(Br)cc1CN(C)CC(=O)Nc1cc([N+](=O)[O-])ccc1OC | 33.8% (inactive)
CN1CCN(c2ccc(S(=O)(=O)Nc3ccccc3)cc2[N+](=O)[O-])CC1 | 31% (inactive)
COc1ccc(C2c3c(C)nn(-c4ccccc4)c3NC(=O)N2c2ccccc2)cc1 (stereo not given) | 2.6% (inactive)
O=C(Cn1cnc2ccccc21)N/N=C/c1ccco1 | 10.1% (inactive)
Cc1cc(N2CCN(Cc3ccc4c(c3)OCO4)CC2)n2ncnc2n1 | -10.2% (inactive)
O=C(NCCN1CCOCC1)c1cc(Sc2cccc(Cl)c2)nc2ccccc12 | 4.4% (inactive)
Cc1cc[n+](-c2[nH]c(=O)sc2/C=N/NC(=O)c2ccccc2[O-])cc1C | -4.4% (inactive)
CSCC[C@H](NC(=O)OC(C)(C)C)C(=O)N/N=C/c1cc2ccc(C)cc2nc1Cl | 23.4% (inactive)
CCn1c2ccccc2c2cc(NC(=O)COC(=O)c3ccccc3Br)ccc21 | 2.2% (inactive)
CN(Cc1cccs1)C(=O)Cc1c[nH]c2ccccc12 | -17.9% (inactive)
Cc1ccc2[nH]cc(CCNC(=O)c3ccc([N+](=O)[O-])cc3)c2c1 | -25.6% (inactive)
COC(=O)Cc1ccc(NC(=S)NCc2ccccc2)cc1 | 0.4% (inactive)
COc1ccc(NC(=O)c2ccc(OC)cc2)cc1 | -5.7% (inactive)
CC(=O)Nc1ccc(S(=O)(=O)Nc2nc(-c3ccc(C(C)(C)C)cc3)cs2)cc1 | 0.9% (inactive)
CCC(C(=O)OCC(=O)Nc1c(Cl)cc(Cl)cc1Cl)c1ccccc1 (stereo not given) | 14.9% (inactive)

Compound | inhibition
Cc1ccccc1C(CC(=O)c1cccs1)C(C#N)C#N (stereo not given) | -1.8% (inactive)
Cc1ccc(S(=O)(=O)Nc2ccc3ncccc3c2)cc1 | 75.1% (active)
COc1ccc(CCNC(=O)CCn2c(=O)oc3ccccc32)cc1OC | -58.2% (inactive)
CCN1CCCC1CNc1ncnc2c1[nH]c1ccc(F)cc12 (stereo not given) | -18.1% (inactive)
COc1cc2c3c(c1)/C(=C1/SC(=S)NC1=O)C(=O)N3C(C)(C)C=C2C | 92.6% (inactive)
O=C(Cc1ccc(-c2ccccc2)cc1)NC(c1ccccc1)c1ccccc1 | -18.2% (inactive)
C/C(=N/NC(=O)C1COc2ccccc2O1)c1ccco1 (stereo not given) | 4.4% (inactive)
CCCn1c(SCC(=O)Nc2ccc(C)c(S(=O)(=O)N3CCOCC3)c2)n[nH]c1=O | -10.9% (inactive)
Cc1nnc(NC(=O)Nc2ccc(Cl)c(Cl)c2)s1 | 37% (inactive)
CCN(C(=O)COC(=O)c1c(NC(C)=O)sc(C)c1C)C1CCS(=O)(=O)C1 (stereo not given) | 25.9% (inactive)
Cc1cc2ncn(CCCCOc3ccccc3)c2cc1C | 63.9% (active)
CC(=O)N1CCN(C(=O)c2cccc(S(=O)(=O)Nc3ccc(C)cc3)c2)CC1 | -4.1% (inactive)
N#C/C(=C/c1cccc([N+](=O)[O-])c1)c1nnc2n1CCCCC2 | 2.5% (inactive)
CCOC(=O)c1c(NC(=O)C2CCN(S(=O)(=O)c3ccc(Cl)cc3)CC2)sc2c1CCCC2 | -25.4% (inactive)
CC(C)CNC(=O)COC(=O)c1ccccc1OCC(=O)Nc1ccc(Br)cc1 | 7.6% (inactive)
C/C(=N\NS(=O)(=O)c1ccc(Cl)cc1)c1ccc(NC(=O)c2ccco2)cc1 | -3.6% (inactive)
Cc1nn(-c2ccccc2)c(C)c1/C=C/C(=O)OC(C)C(N)=O (stereo not given) | -9.1% (inactive)
C/C(=N\NC(=O)c1cc2c(s1)CCC(C)C2)c1cccnc1 (stereo not given) | 1.2% (inactive)
Cc1ccc(NC(=S)N2CCN(c3ncccn3)CC2)cc1C | -4.4% (inactive)
CCc1c(C)sc(NC(=O)c2ccc(Br)o2)c1C(=O)OC | 6.5% (inactive)

Compound | inhibition
O=C(Nc1ccccc1)c1cccnc1Nc1ccccc1 | -10.2% (inactive)
CCN(/N=C/c1ccc(N(C)C)cc1)c1nc2ccccc2[nH]1 | 15% (inactive)
COc1ccc(-c2csc(NC(=O)CCCc3cccs3)n2)cc1 | 6.2% (inactive)
COc1ccc([N+](=O)[O-])cc1NC(=O)c1ccc(N(Cc2ccccc2C)S(C)(=O)=O)cc1 | 4% (inactive)
COc1ccc([N+](=O)[O-])cc1NC(=O)C(C)OC(=O)C1c2ccccc2Oc2ccccc21 (stereo not given) | 26.5% (inactive)
O=C(NNC(=S)Nc1ccc(Br)cc1Cl)c1ccco1 | 89.9% (active)
COCCn1c(=NC(=O)c2ccccc2[N+](=O)[O-])sc2cc(S(C)(=O)=O)ccc21 | 25.4% (inactive)
CCCCc1ccc(NC(=S)N2CCCC(CO)C2)cc1 (stereo not given) | -5.8% (inactive)
CC(C)Nc1nnc(SCC(=O)/C=C2\N(C)c3ccccc3C2(C)C)s1 | 21.6% (inactive)
Oc1c(Br)cccc1/C=N/Nc1c(F)c(F)c(F)c(F)c1F | 99.8% (inactive)
CCOc1ccc(NC(=O)COc2ccc(C(=O)NC3CCCc4ccccc43)cc2OC)cc1 (stereo not given) | 1.8% (inactive)
COc1ccccc1OCCC(=O)OCC(=O)NCc1ccccc1 | 5% (inactive)
Cc1ccc(CSCC(N)C(=O)O)cc1 (stereo not given) | -2% (inactive)
CCc1c(C)sc(NC(=O)/C=C/c2ccc3c(c2)OCO3)c1C(=O)OC | -6.4% (inactive)
COc1cccc(-c2nc3cc(C)ccc3o2)c1 | 21% (inactive)
Cc1nc(CNS(=O)(=O)c2ccc(Oc3ccccc3)cc2)cs1 | 91.7% (active)
COc1ccc(NC(=O)CC2C(=O)OCC3CCCCN32)cc1Cl (stereo not given) | -8.3% (inactive)
N#C/C(=C(/O)COC(=O)COc1ccc(Cl)cc1)c1nc2ccccc2[nH]1 | 1.5% (inactive)
N#C/C=C\Oc1ccc(Cl)cc1N | 51.7% (active)
Cc1ccc(Nc2nc(-c3sc(NC(=O)c4ccccc4)nc3C)cs2)cc1 | 16.8% (inactive)
